In PubChem BioAssay AID624351 (Southern Research Specialized Biocontainment Screening …, 2012):
About 1,400 (58%) of roughly 2,400 compounds were called active. The set was probably picked from earlier hits. Some of the results follow. Unmarked numbers belong to inactive results.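 How the source made its calls: active means inhibition of 30% or more at any tested dose; inconclusive means primary hits over the limit that were never retested; inactive means the rest.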

Test: coupled detection enzyme interference, dose response, artefact control for MgcRacGAP inhibitor project, biochemical, coupled enzyme counter-screen (AID 624351);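 further: signal is the ADP detection kit reading of free GDP without any GAP enzyme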;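 on inhibition: 0% = median positive control wells and 100% = median negative control wells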
Conditions: ADP Hunter coupled enzyme counter-screen, fluorescence, no MgcRacGAP; series mostly up to 80 µM
For `CCC1(c2ccccc2)NC(=O)N(CC(=O)Nc2ccc(N3CCCC3)cc2C)C1=O` (stereo unspecified), the IC50 was “inactive”.
For `COc1cccc(Nc2nc(-c3ccc(O)cc3)cs2)c1`, the IC50 was 63.7 µM (active).
In the case of `COc1cc(/C=N/N(C)c2ccccc2)ccc1O`, the IC50 is reported as 17.3 µM (active).
`CN(C)c1ncc(C2=C(Cl)C(=O)C(N3CCCC3)=C(Cl)C2=O)s1` showed an inhibition of -12.5% [at 10 µM].
For `C[n+]1c(-c2ccc(C=NNC(=O)c3ccc(C(=O)NN=Cc4ccc(-c5cn6ccccc6[n+]5C)cc4)cc3)cc2)cn2ccccc21`, the IC50 was “inactive”.
With `O=S(=O)(c1ccccc1)N1N=C(c2ccc(O)cc2)CC1c1ccco1` (stereo unspecified) the IC50 was “inactive”.
In the case of `Cc1cc(C)c2nc(C)cc(N/N=C/c3ccc(O)cc3)c2c1`, the IC50 is reported as 32.9 µM (active).
With `Cc1ccc(C(C2=C(O)CC(C)(C)CC2=O)C2C(=O)CC(C)(C)CC2=O)s1` (stereo unspecified) the IC50 was “inactive”.
With `CCOc1ccc(N(CCCCO)C(=S)NC(=O)c2ccc(C)c(Br)c2)cc1` the IC50 was “inactive”.
With `Cc1ccc(S(=O)(=O)N2CCOCC2)cc1NC(=O)CNCc1cccnc1` the IC50 was “inactive”.
In the case of `Cc1ccc(S(=O)(=O)N2CCCCC2)cc1NC(=O)CNCc1ccco1`, the IC50 is reported as “inactive”.
With `COc1cc(/C=N/N=C2/C(=O)Nc3ccccc32)cc(OC)c1O` the IC50 was 59.2 µM (active).
In the case of `O=C(CSc1nnnn1-c1ccc(F)cc1)c1ccc(O)c(O)c1`, the IC50 is reported as 77.2 µM (active).
In the case of `COc1ccc2nc(C)cc(SCC(=O)N/N=C/c3ccc(O)c(O)c3)c2c1`, the IC50 is reported as 28 µM (active).
For `O=C(c1ccc(OCCN2CCCCC2)cc1)c1c(-c2ccc(O)cc2)sc2cc(O)ccc12`, the IC50 was 31.6 µM (active).
In the case of `O=C(C1CCCN(Cc2cccnc2)C1)N1CCCCC1` (stereo unspecified), the IC50 is reported as “inactive”.
For `COCc1cc(C)nc(OCC(=O)N/N=C/c2ccc(O)cc2)c1C#N`, the IC50 was 79.7 µM (active).
In the case of `CCN1CCN(c2ccc(N=Cc3ccc(O)cc3O)cc2)CC1`, the IC50 is reported as 38.2 µM (active).
For `COc1cc(/C=C/C(=O)N[C@@H](Cc2c[nH]c3ccccc23)C(=O)O)ccc1O`, the IC50 was 83.7 µM (active).
In the case of `CC1CCN(S(=O)(=O)c2ccc3c(c2)C(Cl)(Cl)C(=O)N3)CC1`, the IC50 is reported as “inactive”.
For `COCCCNC(=S)N1CCN(Cc2ccc3c(c2)OCO3)CC1`, the IC50 was “inactive”.
For `CC1(C)CC(=O)C(C(C2=C(O)CC(C)(C)CC2=O)c2ccc(Br)s2)C(=O)C1` (stereo unspecified), the IC50 was “inactive”.
In the case of `COc1ccc2[nH]c3c(C)c4ccncc4c(C)c3c2c1`, the IC50 is reported as “inactive”.
In the case of `COc1ccc(CN2CCC(N3CC(C)OC(C)C3)CC2)c(OC)c1OC` (stereo unspecified), the IC50 is reported as “inactive”.
With `CCc1nn(C(C)C(=O)N2CCN(c3ccc(OC)cc3)CC2)c(=O)c2cc3occc3n12` (stereo unspecified) the IC50 was “inactive”.
With `O=C(O)c1ccc2c(c1)C(=O)/C(=C\c1ccco1)C2=O` the IC50 was “inactive”.
For `COc1cc(CCNC2=CC(=O)c3ncccc3C2=O)ccc1O`, the IC50 was 70.9 µM (active).
In the case of `CCOC(=O)/C(C#N)=C\c1c(OCC)n(CC)c2ccccc12`, the IC50 is reported as “inactive”.
In the case of `C=CCNC(=S)N1CCN(Cc2ccc3c(c2)OCO3)CC1`, the IC50 is reported as “inactive”.
In the case of `O=C1c2ccccc2C(=O)C1c1ccc(O)cc1`, the IC50 is reported as 81.3 µM (active).
For `COc1ccc(C(C#N)=C2C=CC(=NO)C=C2)cc1`, the IC50 was 57.4 µM (active).
For `O=[N+]([O-])c1ccc(N2CCN(c3ccc(O)cc3)CC2)c(Cl)c1`, the IC50 was 40.4 µM (active).
With `Cc1sc2ncnc(Nc3ccc(O)cc3)c2c1C` the IC50 was 38.2 µM (active).
For `C=CCNCC(O)COc1ccc(C(C)=O)cc1OC` (stereo unspecified), the IC50 was “inactive”.
For `Cc1cccn2c(=S)[nH]nc12`, the IC50 was 13.4 µM (active).
With `CCS(=O)(=O)c1nn2c(N)c(/C=C3/C=CC(=O)C(OC)=C3)c(=O)nc2s1` the IC50 was 39.6 µM (active).
For `CC(=O)Oc1ccc2c(=O)c(Oc3ccccc3)coc2c1OC(C)=O`, the IC50 was “inactive”.
For `CCOc1ccc(N)cc1OC`, the IC50 was 43.1 µM (active).
With `CCOC(=O)c1[nH]c2ccc(C)cc2c1N` the IC50 was 27.2 µM (active).
In the case of `COc1ccc(CN2CCN(C(=O)CC(C)C)CC2)cc1OC`, the IC50 is reported as “inactive”.
In the case of `CCN1CCN(CCCOc2ccc(Cl)cc2Br)CC1`, the IC50 is reported as “inactive”.
In the case of `Oc1ccc(/C=N\Nc2cc(N3CCOCC3)nc(N3CCOCC3)n2)c(O)c1`, the IC50 is reported as 76.4 µM (active).
For `C=CC[n+]1c(/C=C/c2ccc(OC(C)=O)c(OC)c2)ccc2ccccc21`, the IC50 was “inactive”.
With `CC(C(=O)Nc1ccccc1C(F)(F)F)N1CCN(C)CC1` (stereo unspecified) the IC50 was “inactive”.
With `CC1=NN(c2ccccc2)C(=O)/C1=C/C=C/C=C/N(C)C` the IC50 was 68.9 µM (active).
For `COc1ccc(N2CCN(C(=O)CCCn3c(=O)c4cccn4c4cccnc43)CC2)cc1`, the IC50 was “inactive”.
With `COc1cc(C(=S)NC2CCCCC2)ccc1O` the IC50 was 36.7 µM (active).
For `COc1cc(CC(=O)OCC(=O)Nc2ccc(N(C)C)cc2)cc(OC)c1OC`, the IC50 was 68 µM (active).
In the case of `CCOc1cc(/C=C2\CN(CC)C/C(=C\c3ccc(O)c(OCC)c3)C2=O)ccc1O`, the IC50 is reported as 61.9 µM (active).
With `COCCNC(=O)CN(C(=O)Cn1nnc2ccccc21)c1ccc(C)cc1` the IC50 was “inactive”.
With `CCOc1cc(CN2CCN(C(=O)CC(C)C)CC2)ccc1OC` the IC50 was “inactive”.
For `CCN(Cc1ccccc1)C1CCN(Cc2ccc(SC)cc2)CC1`, the IC50 was “inactive”.
In the case of `COc1ccccc1Nc1ccc2c(O)cc(S(=O)(=O)O)cc2c1`, the IC50 is reported as “inactive”.
In the case of `COc1cc(C2NC(=O)C(C#N)=C(S)N2c2ccccc2)ccc1OC(C)C` (stereo unspecified), the IC50 is reported as “inactive”.
For `CCOc1cc(C=NNC(=O)c2cccc(S(=O)(=O)N3CCCC3)c2)ccc1O`, the IC50 was 32.6 µM (active).
For `Cn1c(N=Nc2ccc(N3CCOCC3)cc2)[n+](C)c2ccccc21`, the IC50 was 58.3 µM (active).
With `O=C1C=C(Nc2ccc(O)cc2)CC(c2ccco2)C1` (stereo unspecified) the IC50 was 17.8 µM (active).
With `O=C(Nc1ccc(Nc2ccccc2)cc1)C1CC1` the IC50 was 55.9 µM (active).
For `COc1ccc(C(=O)/C=C/c2ccc(O)cc2)cc1`, the IC50 was 42.2 µM (active).
For `CSc1ccccc1NC(=O)CNCCCN1CCOCC1`, the IC50 was “inactive”.
For `NC(=S)N/N=C/c1cccc(O)c1O`, the IC50 was 32.6 µM (active).
With `N#CC1(Nc2ccc3c4c(cccc24)CC3)CCCCC1` the IC50 was 24.3 µM (active).
In the case of `C=CCn1c(SCC(C)=O)nnc1-c1cc(-c2ccccc2)sc1N`, the IC50 is reported as 50.1 µM (active).
For `COc1cc(/C=C2\C(=O)N(c3cccc(C(=O)O)c3)N=C2C)ccc1OCc1ccccc1`, the IC50 was “inactive”.
With `COc1cc(/C=N/N=C2/NC(=O)C(c3ccccc3)S2)ccc1O` (stereo unspecified) the IC50 was 41.6 µM (active).
With `OCCNCCSc1nc(C2CCCCC2)n(-c2ccccc2Cl)n1` the IC50 was “inactive”.
